Results: ChEMBL document CHEMBL1157539, “Thousands of chemical starting points for antimalarial lead identification” (Nature, 2010)

test system: Plasmodium falciparum; assay: GSK_TCMDC: Inhibition of Plasmodium falciparum 3D7 in whole red blood cells, using parasite LDH activity as an index of growth. Test compounds present at 2uM; type: functional

SMILES | Inhibition
O=C(Nc1ccc(Cl)cc1)N1CCN(C2CCCCC2)CC1 | 93%
Cc1ccccc1CNc1noc(-c2c(-c3ccccc3)noc2C)n1 | 94%
Clc1ccc(Nc2nc3ccc(Cl)cc3nc2Nc2ccc(Cl)cc2)cc1 | 99%
N#Cc1cccc(Nc2cc(C(F)(F)F)nc(Nc3ccccc3)n2)c1.O=C(O)C(F)(F)F | 92%
COc1cccc(Nc2nc(C)cc(NCc3ccc(-n4ccnc4)cc3)n2)c1 | 100%
Cc1cc(=O)c(-c2ccc(Oc3cccc(Cl)c3)cc2)c(C)[nH]1 | 95%
COc1ccc(-n2c(=O)c3c(n4c(SC(C)C)nnc24)-c2ccccc2CC32CCCCC2)cc1 | 99%
N#Cc1cc([N+](=O)[O-])ccc1-n1nc(-c2cccc(Cl)c2)n(CC2CCCO2)c1=S (stereo not given) | 91%
COc1cccc(C(NC(=O)c2ccccc2)c2ccc3cccnc3c2O)c1 (stereo not given) | 89%
Cc1cc(Nc2ccc(O)cc2)nc2cc(O)ccc12.Cl | 100%
Nc1ncc(-c2ccc3[nH]ccc3c2)c2ccc(-c3ccncc3)cc12 | 100%
CC(C)C(=O)NC(c1ccc(Cl)cc1)c1ccc2cccnc2c1O (stereo not given) | 91%
Cc1noc(-c2ccccc2)c1NC(=O)N1CCN(CCCCCCNC(=O)/C=C/c2ccc(Cl)c(Cl)c2)CC1 | 95%
Cn1cnc(CCNC(=O)c2ccc(-c3ccc(-c4nc5cc(C(F)(F)F)ccc5[nH]4)s3)cc2)c1 | 100%
CSCCCN1CCC(O)(c2ccc3oc(C(=O)Nc4ccc5sc(C)nc5c4)cc3c2)CC1 | 100%
CC(C)N1CCC(NC(=O)N2CCCN(c3ncnc4cc(-c5ccc(Cl)cc5)sc34)CC2)CC1.O=C(O)C(F)(F)F | 81%
COc1cc(NC(=O)c2ccc3oc4ccccc4c3c2)ccc1OCCN1CCCCC1.Cl | 89%
COc1cc2nc(N3CC(C)N(C(=O)Cc4ccc(-c5ccccc5)cc4)C(C)C3)nc(N)c2cc1OC (stereo not given) | 100%
CC(COc1ccc2c(c1)OC(C)(C)CC2c1ccccc1)NCC(O)c1cccc(Cl)c1.Cl (stereo not given) | 98%
C[C@H](Cc1ccc(S(=O)(=O)c2ccc(C[C@@H](C)NC[C@H](O)c3cccc(Cl)c3)cc2)cc1)NC[C@H](O)c1cccc(Cl)c1.Cl | 99%

SMILES | Inhibition
COc1ccc(-c2ccc(NC(=O)c3ccc(C#N)cc3)cc2)cc1CN1CCNCC1.O=C(O)C(F)(F)F | 96%
N#Cc1ccc(N(CCOc2ccc(Cl)c(F)c2)Cc2ccccc2C(F)(F)F)cc1C(F)(F)F | 100%
CCCCOc1ccc(/C=C/c2ccc(-c3c(C)[nH]c(C)c(Cl)c3=O)s2)cc1 | 97%
CCN1CCCC1CN(Cc1ccc(-c2ccc(C(F)(F)F)cc2)cc1)C(=O)Cn1c(CCc2cccc(F)c2F)nc(=O)c2ccccc21.O=C(O)C(O)C(O)C(=O)O (stereo not given) | 94%
COc1ccc(C(=O)CCC(=O)N(Cc2ccc(-c3ccc(CNCCc4ccccc4)cn3)cc2)C(C)CN(C)C)cc1F.O=C(O)C(F)(F)F (stereo not given) | 98%
Cc1cccc2nc(-c3ccc(-c4cccc(CNCCN5CCNCC5)c4)cc3)[nH]c12.O=C(O)C(F)(F)F | 85%
O=C(Nc1cccc(-c2ccc(-c3nc4cc(C(F)(F)F)ccc4[nH]3)s2)c1)c1cccnc1 | 100%
CCNC(=O)N1CCN(c2nc(-c3ccccc3)nc(COC)c2Cc2ccc(C)cc2)CC1 | 95%
N#Cc1cccc(CN(Cc2ccc(Cl)c(Cl)c2)S(=O)(=O)c2cccc([N+](=O)[O-])c2)c1 | 100%
Cc1cc(N[C@@H](Cc2ccccc2)C(=O)NCc2cccs2)nc(NCCc2ccc(F)cc2)n1.O=C(O)C(F)(F)F | 100%
Cl.N#Cc1ccc2c(c1)CCN(CCC1CCC(NC(=O)c3cc4ccc(Br)cc4[nH]3)CC1)C2 (stereo not given) | 100%
CCN1CCN(c2cc(C)c3cc(NC(=O)c4ccc(OC)c(OC)c4)ccc3n2)CC1 | 90%
COc1cccc(-c2cc(C(=O)Nc3cc(Oc4ccc(O)cc4)cc([N+](=O)[O-])c3)on2)c1 | 89%
CC(C)CCNC(=N)c1ccc(OCCCCCOc2ccc(C(=N)NCCC(C)C)cc2)cc1.Cl | 98%
CC(=O)Nc1cccc(/C=C/C(=O)N2CCC(N3CCCCC3)CC2)c1 | 96%
COc1ccc(CCNCc2cc3c(C(C)(C)C)nn(-c4ccc(Cl)cc4)c3[nH]c2=O)cc1OC | 100%
CCOC(=O)c1cc(=O)c2ccc(OCC#N)cc2o1 | 88%
CN1CCN(CCCN(Cc2cccc(-c3ccc(CNC4CCCC4)cc3)c2)C(=O)CCC2CCCC2)CC1.O=C(O)C(F)(F)F | 97%
O=C(Nc1cccc(OCc2ccccc2)c1)c1ccc(CN2CCC(Cc3ccccc3)CC2)cc1 | 100%
CC(C)(C)c1ccc(CNC(=O)/C=C/c2ccc(CNC3CCNCC3)cc2)cc1 | 96%
